In the library only some 3% were active in any assay of this set; here they are far more common.
Hsp90 Hop PPI: qHTS Assay for Disrupters of an Hsp90 Co-Chaperone Interaction | Potency, µM (doses to about 57 µM), inactives show at the highest dose activity change, negative = inhibition | 71,000 compounds, 0.44% hits | Hsp90 C-terminal peptide / TPR2A (Hop) interaction, human | AlphaScreen TPR2A-His6 binding biotin-Hsp90 C-terminal peptide; active = well fitted curve in either direction with a large enough effect; inconclusive = small, poorly fitted or top-dose-only effect, or another doubt; note: potency is the fitted concentration of half-maximal effect; % is set by controls: 0 for no effect and ±100 for the full control effect
Tau filament bind: qHTS Assay for Tau Filament Binding. 71,000 compounds, 2% hits. Potency, µM (highest dose often 57.1 µM), for the others: at the top dose activity change, negative = inhibition. Microtubule-associated protein tau (Homo sapiens), P10636. AID 596, 2007. recombinant tau filaments, thioflavin S fluorescence, 15 h; filaments grown with octadecylsulfate alongside compound;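 note: potency is the fitted concentration of half-maximal effect; % is set by controls: 0 for no effect and ±100 for the full control effect; actives lower thioflavin S fluorescence by blocking filaments or displacing dye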
Target sequence (P10636 whole entry, looked up): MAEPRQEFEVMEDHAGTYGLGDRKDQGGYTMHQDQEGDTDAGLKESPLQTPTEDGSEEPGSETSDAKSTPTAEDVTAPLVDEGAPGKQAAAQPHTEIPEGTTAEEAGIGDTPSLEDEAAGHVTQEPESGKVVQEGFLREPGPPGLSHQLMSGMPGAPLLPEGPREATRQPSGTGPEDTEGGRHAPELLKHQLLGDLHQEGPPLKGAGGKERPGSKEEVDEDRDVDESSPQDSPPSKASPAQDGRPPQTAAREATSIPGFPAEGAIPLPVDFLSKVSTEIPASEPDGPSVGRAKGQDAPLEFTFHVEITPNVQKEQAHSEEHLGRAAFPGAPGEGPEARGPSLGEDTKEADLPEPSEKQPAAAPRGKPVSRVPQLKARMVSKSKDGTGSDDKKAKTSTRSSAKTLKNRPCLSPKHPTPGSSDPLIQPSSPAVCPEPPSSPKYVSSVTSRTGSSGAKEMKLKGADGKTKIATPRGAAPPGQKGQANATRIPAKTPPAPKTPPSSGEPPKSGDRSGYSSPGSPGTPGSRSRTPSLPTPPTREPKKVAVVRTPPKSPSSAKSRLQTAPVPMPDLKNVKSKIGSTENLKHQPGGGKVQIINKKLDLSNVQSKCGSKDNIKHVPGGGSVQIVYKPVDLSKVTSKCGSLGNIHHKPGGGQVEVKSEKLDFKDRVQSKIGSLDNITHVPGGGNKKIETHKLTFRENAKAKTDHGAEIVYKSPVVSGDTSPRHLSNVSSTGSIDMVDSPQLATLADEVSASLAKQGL
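Quantitative HTS: thioflavine S signal from ODS-induced tau filaments, excited at 450 nm, emission 510 nm. Conditions: 1 uM tau, 30 uM ODS, 15 h at 37 C, pH 7.4.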
HBB splicing: qHTS Assay for Modulators of Hemoglobin Beta Chain Splicing | HBB splicing reporter cell assay, activation; EGFP reporter with mutant IVS2-654 intron; response scale: normalised to 500 nM splice-correcting PNA | Potency, µM (titrated, usually from 46.1 µM), without a hit: at the top dose activation, actives largely listed as activators | 65,000 compounds, 0.06% hits; note: potency is the fitted concentration of half-maximal effect; 0% is about no effect
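HeLa cells stably expressing EGFP interrupted by mutant beta-globin intron 2 (IVS2-654), 500/well in 2% FCS. Treated with compound for 2 days at 37C. Splicing correction scored as total well GFP intensity (488 nm excitation, 500-520 nm emission); 500 nM antisense PNA served as control.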
Ub-GFP proteasome: Ubiquitin-GFP Assay; Ubiquitin-GFP reporter cells, proteasome inhibition, GFP fluorescence; response scale: untreated = 0%, 10 µM MG-132 = 100%; Potency, µM (highest dose often 45.9 µM), inactives show top-dose activation (GFP accumulation), actives largely listed as activators; 67,000 tested, under 10 active; active = well fitted activation curve with a large enough effect, not every such curve was filed as active; inconclusive = small, poorly fitted or top-dose-only effect, or another doubt; inactive = no such curve, though single readings can be large or run the other way; note: potency is the fitted concentration of half-maximal effect
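Proteasome blockade was scored as a rise in GFP-expressing U2OS cells carrying a ubiquitin(G76V)-GFP construct, imaged after 4 hr compound treatment at 37 °C across a 46 uM–2.9 nM series.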
ERK AVP block: qHTS Assay for Inhibitors of the ERK Signaling Pathway using a Homogeneous Screening Assay | HEK293-V1b, vasopressin-stimulated pERK AlphaScreen | Potency, µM (titrated, usually from 57.5 µM), for inactives: at the top dose activity, negative = inhibition, hits mostly inhibitors | 72,000 compounds, 0.99% hits | AID 995, 2007; note: potency is the fitted concentration of half-maximal effect; % is set by controls: 0 for no effect and ±100 for the full control effect; nearly all actives have a fitted effect of over 55% in size
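Overnight-seeded V1b-HEK293 cells in 1% FBS got compound, then vasopressin (25 nM final, 5 min, 37C), then lysis buffer. AlphaScreen detection of phospho-ERK; activity normalized to basal and full-stimulation controls.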
Epigenetic mod: qHTS Assay for Epigenetic Modulators; 68,000 compounds, 0.09% hits; Potency, µM (top dose mostly 46.1 µM), inactives show at the top dose GFP derepression (activation); AID 597, 2007; mouse C127i GFP locus derepression, cytometry, 30 h; note: % of control where 0% means no effect
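Read-out is the number of GFP-positive cells, scored as fluorescent objects 20 to 120 um wide, reflecting derepression of a silenced CMV-GFP reporter in murine C127i cells after 30 h compound exposure at 37 C.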
* marks the source's active call; other numbers are inactive results; ? = inconclusive; . = no result shown; [ ] = another dose, or the depositor's remark. Unless noted, calls come from the whole dose curve; as a rule, active = well fitted curve in the direction sought with a large enough effect; inconclusive = small, poorly fitted or top-dose-only effect, or another doubt; inactive = no such curve, though single readings can be large; an effect the other way counts as inactive or inconclusive.

SMILES	Hsp90 Hop PPI	Tau filament bind	HBB splicing	Ub-GFP proteasome	ERK AVP block	Epigenetic mod
O=C(O)CN(CC(=O)O)c1ccccc1	-2%[11 µM]	-8%[11.4 µM]	1%[9.22 µM]	-5%[9.17 µM]	14%[11.5 µM]	0%[9.22 µM]
N#C[C@H]1CN[C@H](N)N[C@@H]1N	1%[11 µM]	11%[11.4 µM]	0%[9.22 µM]	1%[9.17 µM]	-12%[11.5 µM]	0%[9.22 µM]
C[C@@]12C(=O)OC(=O)[C@]1(C)[C@H]1CC[C@@H]2O1	-5%[26 µM]	-11%[25.6 µM]	-2%[20.6 µM]	-11%[20.5 µM]	5µM*	1%[20.6 µM]
CC12C=C(/C=C/c3ccccc3)C(C)(C1)C(c1ccccc1)CC2=O (stereo unspecified)	.	.	1%[9.22 µM]	.	23%[11.5 µM]	.
COc1cc2c(C#N)c(N3CCN(c4ccccc4OC)CC3)nc(N)c2c(N)n1	-7%	-11%	-1%	-5%	25µM*	-1%
COc1ccc2c(c1)Cc1cc(N=[N+]([O-])c3ccc4c(c3)Cc3cc(OC)ccc3-4)ccc1-2	-12%[11 µM]	3.2µM*	2%[9.22 µM]	1%[9.17 µM]	2%[11.5 µM]	7%[9.22 µM]
CC1=CC(=O)C2=C(C)CC[C@@H]3[C@H](OC(=O)[C@H]3C)[C@H]12	3%	?	.	3%	.	2%[9.22 µM]
CN(C)c1ccc(/C=N/n2ncc3ccccc32)cc1	25µM*	-26%	-1%	9%	22%	-1%
CCOC(=O)c1ccc(-n2c(C)nc3ccccc3c2=O)cc1	-2%	7%	-2%	-18%	-16%	0%
[O-][N+]1(CC[N+]2([O-])CCCCC2)CCCCC1	-2%[11 µM]	2%[11.4 µM]	3%[9.22 µM]	2%[9.17 µM]	-21%[11.5 µM]	4%[9.22 µM]
Oc1ccccc1C1=NCCNC(C(F)(F)C(F)F)=C1	-3%	16µM*	1%	3%	-28%	0%
Clc1ccccc1C(Nc1cnccn1)Nc1cnccn1	-1%[11 µM]	-1%[11.4 µM]	1%[9.22 µM]	-9%[9.17 µM]	14%[11.5 µM]	-1%[9.22 µM]
Cc1noc(C)c1C(=O)Nc1nc(C23CC4CC(CC(C4)C2)C3)cs1	5%	-9%	0%	0%	20µM*	0%
COc1ccc(N2CCN(C(=O)C(C)(C)Oc3ccc(Cl)cc3)CC2)cc1	-5%[2.3 µM]	13µM*	-1%	6%	?	.
Clc1ccc([C@@H](c2ccccc2Cl)C(Cl)Cl)cc1	?	5%	-1%	-1%	.	0%
Cn1c(CSc2nc3ccc(Br)cc3[nH]2)nc2ccccc21	-2%	64%	-1%[9.22 µM]	0%	20µM*	-2%
c1ccc(OCc2nc(-c3ccccc3)no2)cc1	?	-2%	3%	0%	39%	3%
Cc1ccc(C23CC4CC(CC(NC(=O)N5CCN(C)CC5)(C4)C2)C3)cc1	-3%	16µM*	0%	1%	-14%	0%
N#Cc1c(N2CCCC2)nc(N)c2c(N)nc(N3CCCC3)cc12	25µM*	-26%	-4%	1%	-24%	0%
CCOc1ccc(C2c3c(oc4ccccc4c3=O)C(=O)N2CCCN2CCOCC2)cc1 (stereo unspecified)	-3%	-24%	-4%[57.5 µM]	-1%	-10%	0%
Nc1ccc2oc(=O)c3ccccc3c2c1	-4%	-20%	0%[57.5 µM]	1%	10µM*	-2%
Clc1ccc2nc(NC3=NCN(CCN4CCOCC4)CN3)nc(-c3ccccc3)c2c1	-1%	7.9µM*	1%[57.5 µM]	-7%	-5%	2%
CS(=O)(=O)N(CC(=O)Nc1ccc2c(c1)OCO2)Cc1ccc(Cl)cc1	-6%	?	-2%	0%	7%	0%
CCN(CC)CC(=O)c1ccc(-c2ccccc2)cc1	-2%	?	1%	-3%	7%	-2%
CCC(C)n1cnc2c(c1=O)c1nc3ccccc3nc1n2-c1ccc2c(c1)OCCO2 (stereo unspecified)	0%	-10%	1%[57.5 µM]	3%	-8%	0%
SMILES	Hsp90 Hop PPI	Tau filament bind	HBB splicing	Ub-GFP proteasome	ERK AVP block	Epigenetic mod
CCOC(=O)N/N=C1/C[C@@H](O)[C@@H](O)[C@@H]2[C@H]3C(=O)N(c4ccc(F)cc4F)C(=O)[C@@H]3CC[C@H]12	.	.	3%[9.22 µM]	.	6%[11.5 µM]	.
CCCCNN	-3%[11 µM]	-10%[11.4 µM]	-1%[9.22 µM]	-10%[9.17 µM]	-2%[11.5 µM]	0%[9.22 µM]
CSCC[C@@H]1NC(=O)C/C=C\[C@@H](C)COC(=O)[C@@H](CCSC)NC(=O)C/C=C\[C@@H](C)COC1=O	.	.	0%[9.22 µM]	.	20%[11.5 µM]	.
CCOc1ccc(-c2nc(CSCC(=O)N3CCN(c4cccc(OC)c4)CC3)c(C)o2)cc1	-12%	181%	-1%	6%	13µM*	7%
Cc1c(=O)n(OCc2ccccc2F)c2ccccc2[n+]1[O-]	-9%	?	20µM*	2%	-5%	13µM*
Cc1ccc(-c2cn(S(=O)(=O)c3cccc4nsnc34)nc2N)cc1	?	16µM*	-4%	0%	-6%	2%
CN(C)c1ccc(Nc2nc(-c3cccnc3)cs2)cc1	-12%[11 µM]	2.5µM*	-1%[0.0738 µM]	?	?	0%
CC(NC(=O)c1ccccc1)(C(=O)O)C(=O)O	1%[11 µM]	8%[11.4 µM]	4%[9.22 µM]	2%[9.17 µM]	26%[11.5 µM]	-2%[9.22 µM]
Nc1c(S(=O)(=O)O)cc(Nc2cccc(S(N)(=O)=O)c2)c2c1C(=O)c1ccccc1C2=O	?	-4%[11.4 µM]	3%[9.22 µM]	14%[9.17 µM]	?	-1%[9.22 µM]
Cc1occc1C(=O)Nc1ccc2ccccc2c1	-1%	10µM*	4%	11%	-30%	-2%
Cc1oc(/N=C/c2c(O)ccc3ccccc23)c(C#N)c1C	-6%	2.5µM*	0%	-9%	-4%	0%
Oc1ccc(Cc2nccc3cc(O)c(O)cc23)cc1O	-7%[11 µM]	6%[11.4 µM]	-1%[9.22 µM]	1%[9.17 µM]	-6%[11.5 µM]	-1%[9.22 µM]
COc1ccc(NC(=O)c2ccco2)c(OC)c1	1%	-2%	2%[57.5 µM]	-7%	-3%	4%
CCOC(=O)c1ccc(NC(=O)CCc2nc(-c3cccc(C)c3)no2)cc1	8%	153%	0%[1.84 µM]	11%	25µM*	0%
CC(=O)O[C@H]1C(=O)[C@]2(C)[C@H]([C@H](OC(=O)c3ccccc3)[C@@]3(O)C[C@H](OC(=O)[C@@H](O)[C@@H](NC(=O)c4ccccc4)c4ccccc4)C(C)=C1C3(C)C)[C@]1(OC(C)=O)CO[C@@H]1C[C@@H]2O	0%	?	.	0%	.	-2%[9.22 µM]
O=C(Oc1ccccc1)N1CCN(c2ccc(F)cc2)CC1	?	-12%[11.4 µM]	-2%[0.0738 µM]	5%[9.17 µM]	-14%	0%
CCCNC[C@H](O)COc1ccccc1C(=O)CCc1ccccc1	3%[26 µM]	-15%[25.6 µM]	-1%[20.6 µM]	-2%[20.5 µM]	-16%[25.7 µM]	-2%[20.6 µM]
O=C1C=C(N2CCN(c3ccccn3)CC2)C(=O)c2c(O)ccc(O)c21	?	1.6µM*	2%[9.22 µM]	2%[9.17 µM]	?	3%[9.22 µM]
